Experimental data published in PubChem BioAssay (NCI).
Several values for one entry are separate records, joined by “and”; a condition that tells them apart may be missing. Equal values may be shown once. The panel holds about 83,000 compounds, 20% with a hit somewhere; the sample as a whole holds those more often.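 The endpoint reported here, percent growth, reads 100 for growth as untreated, 0 for no net growth and -100 for all cells dead.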 Activity calls are given as the source filed them. How the source made its calls: active means growth percent below 10; inactive means the rest.

What was measured:
Assay in all cases: NCI-60 one-dose screen, 48 h (100 = growth as untreated, 0 = no growth, -100 = all killed)
[1] = tested on: NCI-H23 lung
[2] = tested on: NCI-H226 lung
[3] = tested on: NCI-H322M lung
[4] = tested on: HOP-62 NSCLC
[5] = tested on: NCI-H460 lung
[6] = tested on: HOP-92 NSCLC
[7] = tested on: NCI-H522 lung
[8] = tested on: A549/ATCC NSCLC
[9] = tested on: 786-0 renal
[10] = tested on: COLO 205 colon
[11] = tested on: DU-145 prostate
[12] = tested on: K-562 leukemia
[13] = tested on: MALME-3M melanoma
[14] = tested on: MDA-MB-231 breast
[15] = tested on: RXF 393 renal
[16] = tested on: SF-268 CNS
[17] = tested on: SF-295 CNS
[18] = tested on: SF-539 CNS
[19] = tested on: UACC-257 melanoma
[20] = tested on: M14 melanoma

Measured: growth

CCCCCCCCCCCCCCCCCCOCC(COP(=O)([O-])OCC[N+](C)(C)C)OC (centres undefined)
inactive: [1]; 10 µM 89.1% | [2]; 10 µM 93.9% | [3]; 10 µM 107% | [4]; 10 µM 44% | [5]; 10 µM 46.4% | [6]; 10 µM 59.9% | [7]; 10 µM unless noted 73% | [8]; 10 µM 97.5% | [9]; 10 µM 87.6% | [11]; 10 µM unless noted 129% | [12]; 10 µM 104% | [13]; 10 µM 80.7% | [14]; 10 µM 74.4% | [15]; 10 µM unless noted 47.2% | [16]; 10 µM 79.6% | [17]; 10 µM 89.9% | [18]; 10 µM 88.8% | [19]; 10 µM 95%
active: [10]; 10 µM 2.62%

O=C(C(=Cc1ccccc1)C(=O)c1ccccc1)c1ccccc1
inactive: [1]; 10 µM 66.7% and 95.2% | [2]; 10 µM 68.4% and 97.7% | [3]; 10 µM 89.6% and 110% | [4]; 10 µM 102% | [5]; 10 µM 33.3% and 96.3% | [6]; 10 µM 65.7% and 84.3% | [7]; 10 µM unless noted 75.2% and 68.9% | [8]; 10 µM 81.6% and 83.1% | [9]; 10 µM 73.5% and 97.3% | [10]; 10 µM 124% | [11]; 10 µM unless noted 61.3% and 102% | [12]; 10 µM 35.5% and 93.8% | [13]; 10 µM 88.4% and 108% | [14]; 10 µM 70.5% and 74.8% | [15]; 10 µM unless noted 66.5% and 98.8% | [16]; 10 µM 58.5% and 83.3% | [17]; 10 µM 65.4% and 97.7% | [18]; 10 µM 72.9% and 96.9% | [19]; 10 µM 73% and 83.7% | [20]; 10 µM 47.5%

CN(C)C(=S)SC(=S)N(C)C
inactive: [1]; 10 µM 92.1% and 108% | [2]; 10 µM 104% | [3]; 10 µM 101% and 86% | [4]; 10 µM 112% and 103% | [5]; 10 µM 98.7% and 91.3% | [6]; 10 µM 97.9% and 108% | [7]; 10 µM unless noted 77.4% and 61.1% | [8]; 10 µM 95.9% and 86.6% | [9]; 10 µM 96.7% and 105% | [10]; 10 µM 81.5% and 49.1% | [11]; 10 µM unless noted 108% and 104% | [12]; 10 µM 58% and 75.7% | [13]; 10 µM 84.7% and 85% | [14]; 10 µM 105% and 122% | [15]; 10 µM unless noted 108% and 109% | [16]; 10 µM 107% and 95.8% | [17]; 10 µM 100% and 101% | [18]; 10 µM 93.5% and 101% | [19]; 10 µM 96.5% and 77.5% | [20]; 10 µM 90.5% and 93%

COc1cccc2c1C(=O)c1c(O)c3c(c(O)c1C2=O)C[C@@](O)(C(C)=O)C[C@@H]3OC1CC(N)C(O)C(C)O1 (some centres undefined)
active: [1]; 10 µM -40.5% | [2]; 10 µM -6.94% | [3]; 10 µM 3.64% | [4]; 10 µM -26.1% | [5]; 10 µM -25.3% | [6]; 10 µM -25.2% | [7]; 10 µM unless noted -52% | [8]; 10 µM -29.9% | [9]; 10 µM -18.5% | [10]; 10 µM -54.3% | [11]; 10 µM unless noted -11.4% | [12]; 10 µM -49.5% | [13]; 10 µM -77.1% | [14]; 10 µM -17.9% | [15]; 10 µM unless noted -46.9% | [16]; 10 µM -14.5% | [17]; 10 µM -26.9% | [18]; 10 µM -70.9% | [19]; 10 µM -33.3%

COc1cccc2c1C(=O)c1c(O)c3c(c(O)c1C2=O)C[C@@](O)(C(=O)CO)C[C@@H]3OC1CC(N)C(O)C(C)O1 (some centres undefined)
active: [2]; 10 µM -18.3% | [4]; 10 µM 6.93% | [5]; 1 µM -31.1% | [5]; 2.5 µM 9.19% | [5]; 10 µM 0.571% | [6]; 10 µM -22.8% | [7]; 1 µM -10.4% | [7]; 10 µM -38% | [8]; 10 µM -30.5% | [9]; 1 µM -14.3% | [9]; 10 µM 4.5% | [10]; 10 µM -47.4% | [11]; 2.5 µM -33.2% | [12]; 10 µM 2.13% | [13]; 1 µM -17.2% | [13]; 10 µM -80.1% | [14]; 10 µM 3.79% | [15]; 10 µM -28.5% | [16]; 10 µM -4.32% | [17]; 1 µM 2.06% | [17]; 2.5 µM -1.94% | [17]; 10 µM -27.6% | [18]; 10 µM -50.3% | [19]; 10 µM 3.46%
inactive: [1]; 0.0025 µM 90% | [1]; 1 µM 28.2% | [1]; 2.5 µM 33.1% | [1]; 10 µM 33.3% | [2]; 0.0025 µM 84% | [2]; 2.5 µM 23.1% | [3]; 0.0025 µM 86.8% | [3]; 1 µM 63.4% | [3]; 2.5 µM 101% | [3]; 10 µM 13.9% | [4]; 0.0025 µM 88.3% | [4]; 2.5 µM 31.5% | [5]; 0.0025 µM 73.4% | [6]; 0.0025 µM 85.2% | [6]; 2.5 µM 51% | [7]; 0.0025 µM 78.3% | [8]; 0.0025 µM 73% | [8]; 1 µM 33.7% | [8]; 2.5 µM 36.5% | [9]; 0.0025 µM 84.4% | [9]; 2.5 µM 26.8% | [10]; 0.0025 µM 85.8% | [10]; 1 µM 53.8% | [10]; 2.5 µM 56.7% | [11]; 10 µM 13.2% | [12]; 0.0025 µM 107% | [12]; 1 µM 32.8% | [12]; 2.5 µM 28.1% | [13]; 0.0025 µM 79.3% | [13]; 2.5 µM 30% | [14]; 0.0025 µM 124% | [14]; 1 µM 71% | [14]; 2.5 µM 82.1% | [15]; 0.0025 µM 107% | [16]; 0.0025 µM 97% | [16]; 1 µM 41% | [16]; 2.5 µM 16.7% | [17]; 0.0025 µM 95.8% | [18]; 0.0025 µM 97.1% | [18]; 1 µM 36.5% | [18]; 2.5 µM 32.3% | [19]; 0.0025 µM 90% | [19]; 1 µM 28.3% | [19]; 2.5 µM 42.8% | [20]; 0.0025 µM 90.9% | [20]; 1 µM 16.6% | [20]; 2.5 µM 50.9%
